# cardiac RTF act: cardiac RTF calcium sensitivity activators, primary screen, biochemical, IANBD-TnC fluorescence, EC20 calcium; Troponin I, cardiac muscle (Homo sapiens) + Troponin T, cardiac muscle (Homo sapiens) + …; IANBD-labeled TnC RTF fluorescence at EC20 calcium; 0% EC20 calcium, 100% full calcium; activation, % at 7.2 µM; 340,000 compounds, 0.24% hits;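 active means activation above the mean over all tested compounds plus 3 SD, cut at about 30% in these data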;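 further: rise in fluorescence read as greater calcium sensitivity of cardiac thin filaments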
# Cardiac RTF inh: cardiac RTF calcium sensitivity inhibitors, primary screen, biochemical, IANBD-TnC fluorescence, EC70 calcium | Troponin I, cardiac muscle (Homo sapiens) + Troponin T, cardiac muscle (Homo sapiens) + … | IANBD-labeled cardiac RTF, Ca2+ fluorescence | inhibition, % at 7.15 µM | 340,000 compounds, 0.12% hits;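 active means inhibition above the mean inhibition of all tested compounds plus 3 SD, cut at about 17% in these data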;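 further: assay run at fixed EC70 calcium of 1.6 mM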
# E coli Lon inh: inhibitors of E. coli Lon protease, primary screen, biochemical, fluorescence polarization. inhibition, % at 7.94 µM. P0A9M0. 360,000 compounds, 0.42% hits. AID 602123, 2011. purified E. coli Lon protease; in the data active means inhibition above about 13%, passing the limit was not always enough
# Target sequence (P0A9M0 whole entry, looked up): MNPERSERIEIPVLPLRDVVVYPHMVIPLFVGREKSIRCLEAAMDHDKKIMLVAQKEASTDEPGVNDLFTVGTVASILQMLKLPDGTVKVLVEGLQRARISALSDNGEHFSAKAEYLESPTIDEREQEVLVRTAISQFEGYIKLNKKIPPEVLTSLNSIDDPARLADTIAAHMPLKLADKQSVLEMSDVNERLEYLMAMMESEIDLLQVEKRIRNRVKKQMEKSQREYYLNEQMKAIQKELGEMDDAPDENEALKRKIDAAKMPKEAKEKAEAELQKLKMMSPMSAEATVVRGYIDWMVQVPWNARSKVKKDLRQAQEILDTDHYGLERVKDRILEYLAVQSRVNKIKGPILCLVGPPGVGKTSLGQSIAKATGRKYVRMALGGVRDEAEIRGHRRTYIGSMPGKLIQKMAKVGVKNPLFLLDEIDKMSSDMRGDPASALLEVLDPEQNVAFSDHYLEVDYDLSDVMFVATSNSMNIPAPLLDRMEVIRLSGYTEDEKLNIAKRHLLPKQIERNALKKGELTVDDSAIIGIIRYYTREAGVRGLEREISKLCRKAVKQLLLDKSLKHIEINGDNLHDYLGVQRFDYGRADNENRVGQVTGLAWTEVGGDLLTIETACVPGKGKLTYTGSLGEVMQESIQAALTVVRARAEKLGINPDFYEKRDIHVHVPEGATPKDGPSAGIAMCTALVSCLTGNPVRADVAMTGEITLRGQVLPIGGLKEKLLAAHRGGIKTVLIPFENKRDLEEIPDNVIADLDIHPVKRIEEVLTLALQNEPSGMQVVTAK
# Bcl-xL primary: inhibitors of human Bcl-xL, primary screen, biochemical, fluorescence polarization, HTS | AID 2129, 2009 | Bcl-2-like protein 1 (Homo sapiens), Q07817 | 320,000 compounds, 0.7% hits | inhibition, % at 10.9 µM | GST-Bcl-xL / FITC-Bim BH3 peptide fluorescence polarization;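 active means inhibition above the mean of all tested compounds plus 3 SD, cutoff set per campaign, cut at about 30% in these data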;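 further: inhibitors lower millipolarization by displacing the labeled peptide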
# GLD-1 TGE inh: GLD-1/TGE RNA complex disruptors, primary screen, biochemical, fluorescence polarization. inhibition, % at 5.96 µM. AID 2280, 2010. Female germline-specific tumor suppressor gld-1 (Caenorhabditis elegans), Q17339. 320,000 compounds, 0.44% hits. purified GLD-1 + fluorescein TGE RNA;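 active means percent inhibition above a per-plate cutoff, the plate mean of test compounds plus 3 SD, cut at about 30% in these data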
# GLD-1 TGE cf: GLD-1/TGE RNA binding inhibitors, retest, confirmation, biochemical, fluorescence polarization, triplicate | shares compounds with GLD-1 TGE inh | GLD-1/FL-TGE RNA fluorescence polarization | inhibition, % at 5.96 µM | 550 compounds, 10% hits | AID 2459, 2010;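 active means average inhibition across triplicates above the hit cutoff set in the primary screen, cut at about 32% in these data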
# Numbers stand for hits; 0 = inactive; - = no result given. Most compounds without a hit are left out; they make up all but 1.2% or so of the library.
SMILES,cardiac RTF act,Cardiac RTF inh,E coli Lon inh,Bcl-xL primary,GLD-1 TGE inh,GLD-1 TGE cf
O=c1c2ccccc2nc2n1CC/C2=C/N1CCN(c2cccc(C(F)(F)F)c2)CC1,0,0,0,50.2,42.1,0
Cc1ccc(N2C(=O)CS(=O)C(c3ccccc3)C2=O)cc1C (stereo not given),0,0,0,0,0,-
Cc1ccc(C(=O)NCCc2nc3ccccc3[nH]2)cc1[N+](=O)[O-],0,0,0,0,0,-
N#CC1=C(N)C(C#N)(C#N)[C@H](c2c(F)cccc2F)[C@H]2CC3(CC=C12)OCCO3,0,0,0,58.0,54.9,0
CCC(C)C(NC(=O)c1ccc(Cl)cc1)C(=O)Nc1cccnc1 (stereo not given),0,0,0,0,0,-
C/C(Cc1ccccc1)=N\NC(=O)CNC(=O)c1ccc(Cl)cc1,0,0,0,0,62.2,0
CCN1CCc2c(sc(NC(=O)c3ccc(C(=O)c4ccccc4)cc3)c2C(N)=O)C1,0,0,0,0,0,-
CC(C)NC(=O)/C(C#N)=C\c1ccc(N(C)C)o1,63.6,0,0,0,0,-
O=C(O)c1ccc2c(=O)n3c(nc2c1)/C(=C/c1ccc(C(F)(F)F)cc1)CC3,0,0,0,0,0,-
COc1cccc(C2=CC(c3ccccc3)n3ncnc3N2)c1 (stereo not given),-,-,-,39.0,50.5,-
Cc1ccc(-c2cc(C(=O)Nc3ccccc3C(N)=O)c3ccccc3n2)o1,-,-,0,0,0,-
O=C(Nc1ccc2nsnc2c1)N1CCCCC1,0,0,0,0,0,-
NC(=O)N/N=C/c1ccccc1OC(=O)c1ccccc1Br,0,0,0,0,0,-
O=C(O)C(Cc1c[nH]c2ccccc12)NS(=O)(=O)c1cccc(Cl)c1Cl (stereo not given),0,0,0,0,0,-
COc1cccc(C2C=C(c3ccc(OC)cc3OC)Nc3nnnn32)c1 (stereo not given),0,0,0,54,39,0
CC(=O)Nc1ccc2nc3ccccc3nc2c1,0,0,0,59.2,47.5,34.4
CCOC(=O)CC1=C(C(=O)OCC)C(c2ccc(C)o2)C(C#N)=C(N)O1 (stereo not given),0,0,0,37.3,34.0,0
CN1CCc2c(C#N)c(N3CCCCC3)nc(NCc3ccccc3)c2C1,0,0,0,0,0,-
COc1ccc(NC(=O)Cc2ccccc2)cn1,0,0,0,38,36,35
Cc1c(NC(=O)Nc2ccc([N+](=O)[O-])cc2)c(=O)n(-c2ccccc2)n1C,0,0,0,0,0,-
CN1CC2=Cc3ccccc3OC23Oc2ccccc2C=C3C1,0,0,0,0,33.5,38.5
COCCCN1CN(S(=O)(=O)c2ccc(Cl)cc2)c2nc3ccccc3nc21,0,0,0,0,34.3,0
COC(=O)c1ccc(COc2ccccc2/C=N/NC(N)=O)o1,-,-,0,0,0,-
Oc1ccc(/C=N/Nc2cc(N3CCCC3)nc(N3CCCC3)n2)cc1,0,0,0,0,39,38
COCCNC(=O)c1c(N)n(CCC2=CCCCC2)c2nc3ccccc3nc12,0,0,0,50,38,0
SMILES,cardiac RTF act,Cardiac RTF inh,E coli Lon inh,Bcl-xL primary,GLD-1 TGE inh,GLD-1 TGE cf
CN(C(=O)CN1C(=O)c2cccc(N)c2C1=O)C1CCCCC1,0,0,0,60.6,44.6,48.6
CCOC(=O)c1c(/N=C/c2cccc(C)c2O)sc2c1CCN(C)C2,0,0,0,0,0,-
COc1ccc(/C=C/C(=O)OCC(=O)c2c[nH]c3ccccc23)cc1,0,0,0,0,0,-
CCCCC1=CC2=C(c3ccco3)C(=O)C(C)(OC(=O)c3ccc(OC)cc3)C(=O)C2=CN1Cc1ccc2c(c1)OCO2 (stereo not given),0,0,0,0,0,-
COc1ccc2cc(S(=O)(=O)c3ccccc3)c(=O)oc2c1,0,0,0,0,0,-
Cc1ccccc1OC(=O)C1C(c2ccccc2)C(C(=O)O)C1c1ccccc1 (stereo not given),0,0,0,0,38.8,0
NC(=S)Nc1cc2ccccc2c2ccccc12,0,0,0,0,0,-
O=S(=O)(NC1CCCCCCC1)c1cccs1,0,0,0,0,0,-
CN1CCN(CP(=O)(N2CCOCC2)N2CCOCC2)CC1,0,0,0,0,43.0,0
O=C(NC1CCCC1)C1CC(=O)N(CCc2ccccc2)C1 (stereo not given),0,0,0,0,0,-
CCCSC1=N/C(=C\c2ccc([N+](=O)[O-])o2)C(=O)S1,0,0,0,-,-,-
O=C(COC(=O)c1ccc(Br)cc1)NCc1ccccc1,0,0,0,0,41.2,0
O=C(Nc1ccc(N2CCOCC2)cc1)Nc1ccc2nc(-c3ccco3)c(-c3ccco3)nc2c1,0,0,0,0,0,-
CCn1ccnc1CNCc1cn(-c2cc(C)ccc2C)nc1-c1ccccc1,0,0,0,0,0,-
N#Cc1ccccc1OCC(=O)NNC(=O)CNC(=O)c1cccc(Br)c1,0,0,0,0,0,0
Cc1cc2c(c(=O)o1)C(c1ccc([N+](=O)[O-])o1)C(C#N)=C(N)O2 (stereo not given),-,-,0,46.0,36.4,0
CCCC(=Nc1ccc(N)cc1)C1=C(O)C(C(=O)OC)C(C)(C)CC1=O (stereo not given),0,0,0,43.6,32.6,0
CNC(=O)CCn1nc(-c2ccc(Cl)cc2)c2ccccc2c1=O,0,0,0,0,0,-
C[C@H](CO)N1C[C@H](C)[C@@H](CN(C)S(=O)(=O)c2cccc(F)c2)OCc2cnnn2CCCC1=O,-,-,0,-,-,-
O=S(=O)(O)c1cc(O)c2cc(Nc3ccccc3)ccc2c1,0,0,0,-,-,-
Cc1ccc(/C=N/n2cnc3sc(-c4ccccc4)cc3c2=O)o1,0,0,0,124.0,65.0,0
Cc1ccc(-n2nc3cc(C)c(N)cc3n2)cc1,0,0,0,0,0,-
CC1CCC(C(C)C)C(OC(=O)C2=C3c4ccccc4S(=O)(=O)N3CC2)C1 (stereo not given),0,0,0,0,48.9,0
CN1CCN(C(=S)Nc2cccc(S(=O)(=O)N(C)C)c2)CC1,0,0,0,0,0,-
C=CCN1CN(S(=O)(=O)c2cccc(Cl)c2)c2nc3ccccc3nc21,0,0,0,34.4,45.1,0
N#CC1=C(N)Oc2cc(N)ccc2C1c1cccc(F)c1 (stereo not given),0,0,0,0,0,-
CC(=O)Oc1cccc2c1C(=O)c1c(OC(C)=O)cc(C(=O)O)cc1C2=O,0,0,0,0,51.9,41.5
N#Cc1ccccc1OCC(=O)NNC(=O)CNC(=O)c1ccc(Br)o1,0,0,0,-,0,-
O=c1[nH]c2ccccc2c2nc3ccccn3c12,0,0,0,0,0,-
